# Test results from PubChem BioAssay.
# Calls of active or inactive are those of the source.
# Tests used:
# [1] = anti-His antibody binders, primary screen, artefact control for SMM control protein annotation, biochemical, small-molecule microarray, 635 nm fluorescence (AID 1128); details: anti-His Alexa647 antibody binding, higher = more signal;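 also: score merges feature fluorescence with signal-to-noise for each printed compound spot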
# [2] = system: Human papillomavirus type 1a E7 protein (residues 1-88); test: HPV1a E7 small-molecule binders, primary screen, biochemical, small-molecule microarray, residues 1-88, 635 nm (AID 1129); details: small-molecule microarray binding, fluorescence 635 nm; higher = more signal
# [3] = target: Focal adhesion kinase 1 (Homo sapiens) (UniProt Q05397); test: small-molecule microarray binders of FAK, primary screen, biochemical, 635/667 nm fluorescence, BSA, DTT (AID 1130); details: PTK2 binding, 635 nm fluorescence, higher = more signal;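 also: composite of spot emission at 667 nm and signal to noise over triplicate slides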
# [4] = system: Fibrinogen (Alexa647-labelled); test: fibrinogen binders on compound microarrays, profiling panel, artefact control for SMM control-protein annotation, biochemical, small-molecule microarray, 635/667 nm fluorescence (AID 1131); details: fibrinogen-A647 binding fluorescence, higher = more signal;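 also: z-score merges 667 nm fluorescence with per-spot signal-to-noise over triplicate slides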
# [5] = target: Follistatin (Homo sapiens) (UniProt P19883); test: follistatin binders on small-molecule microarrays, primary screen, biochemical, small-molecule microarray, 635/667 nm fluorescence (AID 1132); details: FST binding, 635 nm fluorescence, higher = more signal
# [6] = target: Fibroblast growth factor 2 (Homo sapiens) (UniProt P09038); test: FGF2 binders on small-molecule microarrays, primary screen, biochemical, small-molecule microarray, 635/667 nm fluorescence (AID 1133); details: small-molecule microarray binding, FGF2, fluorescence 635/667; higher = more signal
# [7] = mitochondrial membrane potential change in A549 cells, profiling panel, cell-based, JC-1 fluorescence, basal, 24 h, 100 nL (AID 1138); details: higher = more signal;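 also: A549 lung adenocarcinoma cells under basal conditions with no added stimulus; test concentration not given here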
# Lefty1 = Lefty1 binders on small-molecule microarrays, primary screen, biochemical, small-molecule microarray, 635/667 nm fluorescence (AID 1139); details: small-molecule microarray binding, fluorescence 635/667; higher = more signal
# [8] = system: wheat germ agglutinin (Triticum aestivum), Alexa647-labelled; test: wheat germ agglutinin binders on compound microarrays, profiling panel, artefact control for SMM control-protein annotation, biochemical, small-molecule microarray, 635/667 nm fluorescence (AID 1140); details: WGA-A647 binding, 635 nm fluorescence, higher = more signal;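 also: score merges 667 nm feature emission with signal to noise over triplicate slides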
# [9] = target: Luciferin 4-monooxygenase (Photinus pyralis) (UniProt P08659); test: firefly luciferase enzyme inhibitors, primary screen, biochemical, luminescence, purified enzyme, 2006 set (AID 1141); details: SteadyGlo luminescence, 30 min, higher = more signal, called active from +8 up or from −8 down;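 also: cell-free assay with purified firefly luciferase at 100 ng per well in PBS; test concentration not given here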
# Sequence of Luciferin 4-monooxygenase (Photinus pyralis) (P08659 whole entry, looked up): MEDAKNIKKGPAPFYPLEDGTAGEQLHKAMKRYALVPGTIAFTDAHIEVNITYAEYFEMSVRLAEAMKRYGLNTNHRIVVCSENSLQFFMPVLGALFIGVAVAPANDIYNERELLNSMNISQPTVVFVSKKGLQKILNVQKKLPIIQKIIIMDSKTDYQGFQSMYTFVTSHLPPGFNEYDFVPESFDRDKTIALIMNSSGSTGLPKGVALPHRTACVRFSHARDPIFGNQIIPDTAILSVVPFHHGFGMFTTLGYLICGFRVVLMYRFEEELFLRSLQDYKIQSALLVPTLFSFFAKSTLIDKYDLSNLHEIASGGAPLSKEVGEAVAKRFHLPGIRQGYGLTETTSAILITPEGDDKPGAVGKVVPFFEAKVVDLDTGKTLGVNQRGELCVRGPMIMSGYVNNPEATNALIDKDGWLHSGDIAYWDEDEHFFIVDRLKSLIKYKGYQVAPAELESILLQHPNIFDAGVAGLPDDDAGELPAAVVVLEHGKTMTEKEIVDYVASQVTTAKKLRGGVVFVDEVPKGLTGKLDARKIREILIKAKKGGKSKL
# Sequence of Follistatin (Homo sapiens) (P19883 whole entry, looked up): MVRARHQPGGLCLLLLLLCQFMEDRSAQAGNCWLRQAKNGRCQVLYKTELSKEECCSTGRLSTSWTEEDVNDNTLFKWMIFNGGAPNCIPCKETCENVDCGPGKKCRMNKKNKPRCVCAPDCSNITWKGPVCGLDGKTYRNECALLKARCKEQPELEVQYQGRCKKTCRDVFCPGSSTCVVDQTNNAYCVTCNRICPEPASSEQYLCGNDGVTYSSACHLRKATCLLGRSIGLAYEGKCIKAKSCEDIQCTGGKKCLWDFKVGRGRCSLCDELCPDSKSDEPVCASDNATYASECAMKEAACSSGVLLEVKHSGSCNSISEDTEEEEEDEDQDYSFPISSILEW
# Sequence of Fibroblast growth factor 2 (Homo sapiens) (P09038 whole entry, looked up): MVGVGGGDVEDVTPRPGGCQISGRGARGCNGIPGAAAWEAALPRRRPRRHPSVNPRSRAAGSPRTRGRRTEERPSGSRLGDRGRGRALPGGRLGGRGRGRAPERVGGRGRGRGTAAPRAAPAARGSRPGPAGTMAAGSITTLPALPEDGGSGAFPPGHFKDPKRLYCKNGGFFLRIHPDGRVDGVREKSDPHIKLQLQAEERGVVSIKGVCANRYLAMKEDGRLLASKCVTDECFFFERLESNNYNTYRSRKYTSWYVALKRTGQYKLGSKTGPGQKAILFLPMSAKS
# Sequence of Focal adhesion kinase 1 (Homo sapiens) (Q05397 whole entry, looked up): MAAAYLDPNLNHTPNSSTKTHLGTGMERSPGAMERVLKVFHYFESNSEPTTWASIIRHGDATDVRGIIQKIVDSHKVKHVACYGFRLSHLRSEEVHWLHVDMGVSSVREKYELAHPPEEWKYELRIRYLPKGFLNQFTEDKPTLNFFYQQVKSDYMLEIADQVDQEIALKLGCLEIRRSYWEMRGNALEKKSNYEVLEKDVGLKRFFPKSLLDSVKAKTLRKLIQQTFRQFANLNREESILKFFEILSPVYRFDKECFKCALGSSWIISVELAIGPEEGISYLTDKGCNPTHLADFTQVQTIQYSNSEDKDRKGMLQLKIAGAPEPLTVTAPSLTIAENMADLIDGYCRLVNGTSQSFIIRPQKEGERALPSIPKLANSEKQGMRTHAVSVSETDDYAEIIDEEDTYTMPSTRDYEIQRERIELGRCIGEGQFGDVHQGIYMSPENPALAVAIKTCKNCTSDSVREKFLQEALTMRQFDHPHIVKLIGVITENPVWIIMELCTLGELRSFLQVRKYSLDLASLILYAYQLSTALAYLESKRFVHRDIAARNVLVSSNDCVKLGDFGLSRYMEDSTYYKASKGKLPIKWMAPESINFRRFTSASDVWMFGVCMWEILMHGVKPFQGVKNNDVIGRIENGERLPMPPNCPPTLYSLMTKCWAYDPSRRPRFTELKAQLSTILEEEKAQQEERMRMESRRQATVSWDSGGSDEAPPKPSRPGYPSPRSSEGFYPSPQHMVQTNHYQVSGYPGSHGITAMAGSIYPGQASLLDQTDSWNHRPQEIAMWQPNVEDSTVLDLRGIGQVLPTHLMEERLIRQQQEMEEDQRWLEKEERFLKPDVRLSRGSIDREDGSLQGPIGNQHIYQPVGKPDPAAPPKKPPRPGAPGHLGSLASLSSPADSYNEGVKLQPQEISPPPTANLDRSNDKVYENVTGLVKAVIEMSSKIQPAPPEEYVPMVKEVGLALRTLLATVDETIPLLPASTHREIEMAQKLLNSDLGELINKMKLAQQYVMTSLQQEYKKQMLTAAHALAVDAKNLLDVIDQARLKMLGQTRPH
Structure (SMILES),composite z-score [1],composite z-score [2],composite z-score [3],composite z-score [4],composite z-score [5],composite z-score [6],z-score [7],composite z-score (Lefty1),composite z-score [8],z-score [9]
O=C1O[C@@H](c2ccccc2)[C@@H](c2ccccc2)N2[C@@H](c3ccccc3OCCO)[C@]3(C(=O)Nc4ccc(C#CC5=CCCCC5)cc43)[C@@H](C(=O)Nc3nc4ccccc4s3)[C@H]12,0.353,1.17,0.0358,0.843,1.12,0.885,-2.22,0.781,0.622,-0.959 (inactive)
COc1ccc([C@H]2C[C@H]3C(Br)=C[C@@H]2C(=O)[C@]32CO2)cc1,0.613,-0.751,0.298,-0.325,0.6,0.194,0.271,0.0745,-0.138,-0.388 (inactive)
CCOC(=O)[C@H]1CC=C2CC1C(=O)N1CCC[C@@H]1[C@@H]2O[Si](C)(C)C(C)(C)C (stereo not given in full),-0.0289,-0.708,-0.173,-0.162,-0.878,-0.206,-0.158,0.449,-0.502,0.367 (inactive)
COCCOC(=O)N1C(=O)[C@@]2(c3cc(C#Cc4ccc(OC)cc4)ccc31)[C@H](c1ccccc1OCCO)N1[C@H](c3ccccc3)[C@H](c3ccccc3)OC(=O)[C@H]1[C@@H]2C(=O)N1CCN(c2ncccn2)CC1,2.12,1.18,0.863,-0.134,0.803,0.404,-1.18,0.361,0.816,-1.1 (inactive)
COCCOC(=O)N1C(=O)[C@@]2(c3ccccc31)[C@H](c1ccc(O)cc1)N1[C@H](c3ccccc3)[C@H](c3ccccc3)OC(=O)[C@H]1[C@@H]2C(=O)NC[C@H](O)c1ccccc1,2.08,1.2,-0.0504,0.068,0.532,-0.104,-0.767,0.282,0.0324,0.733 (inactive)
O=C1NC(=O)C2C1C=CC(C(O)c1ccccc1)N2Nc1ccc(Cl)cc1Cl (stereo not given),1.62,1.16,0.433,0.985,1.28,0.394,-0.0329,1.4,0.763,-1.44 (inactive)
COC(=O)[C@@]1(Cc2ccc(OC)cc2)[C@H]2c3cc(C(=O)N4CCCC4)n(Cc4ccc(OC)c(OC)c4)c3C[C@H]2CN1C(=O)c1ccccc1,2.04,1.22,0.343,0.607,1.37,0.515,1.58,0.724,0.742,2.16 (inactive)
CS(=O)(=O)CCOC(=O)C1=CC(CCCO)=CC(c2ccc(CN3CCCC3)cc2)N(Cc2cc3c(cc2Br)OCO3)C=C1C(=O)OCCS(C)(=O)=O (stereo not given),2.28,0.712,0.0113,0.971,0.694,0.382,3.39,0.666,0.914,-1.78 (inactive)
C=CCOC(=O)[C@@H]1[C@H]2C(=O)O[C@H](c3ccccc3)[C@H](c3ccccc3)N2[C@H](c2ccc(OCCOC(=O)[C@@H]3C[C@@H]4C(=O)N5CCC[C@H]5C(=O)N4[C@@H]3c3ccc(O)cc3)cc2)[C@@]12C(=O)Nc1ccc(I)cc12,0.426,1.19,0.928,0.837,1.29,1.2,-1.58,0.793,0.635,-0.291 (inactive)
C=CCNC(=O)[C@H]1[C@@H]2C(=O)O[C@@H](c3ccccc3)[C@@H](c3ccccc3)N2[C@@H](c2ccc(OCCO)cc2)[C@]12C(=O)Nc1ccc(C#CC3=CCCCC3)cc12,0.354,1.09,-0.544,0.957,1.26,0.553,-0.801,0.937,0.494,0.098 (inactive)
C=C(COC)/C(=C/C[C@@H](OC(C)=O)c1ccc(CO)o1)c1cnc2ccccc2c1,0.562,1.14,-0.23,0.962,1.44,1.57,-0.482,1.46,1.04,-3.82 (inactive)
